The whole screen tested about 1,400 compounds, of which about 30 (2%) were called active. Roughly 15% stayed inconclusive and do not appear here. The sample as a whole holds a higher share of actives than the screen did. Unmarked numbers belong to inactive results. Calls come from the whole dose curve; as a rule, active = well fitted inhibition curve with a large enough effect; inconclusive = small, poorly fitted or top-dose-only effect; inactive = flat fitted curve, though single readings scatter.
test: Firefly Luciferase Counterscreen for Inhibitors of ATXN expression; conditions: luminescence; series mostly up to 57.5 µM; activity change, negative = inhibition: at the top concentration
Source text: University of Utah School of Medicine, Salt Lake City, Utah
Spinocerebellar ataxia type 2 (SCA2) is a multisystem neurodegenerative disease caused by a dominantly acting mutation leading to expansion of a polyQ domain in the ataxin-2 protein (ATXN2). SCA2 patients develop progressive ataxia and later lose function in other neuronal systems. Prominent parkinsonian signs develop in some patients. Like many neurodegenerative disorders, no symptomatic or disease-modifying treatments are known.
The primary objective of the proposed research is to identify compounds inhibiting ATXN2 expression and to test them for efficacy in SCA2 mouse models. We have developed a cell-based assay paired with an in vivo mouse model using identical luciferase expression constructs. This approach takes advantage of an ATXN2-luciferase transgene, with the luciferase gene flanked by the upstream and downstream portions of the ATXN2 gene. Here we describe a 5-7 dose quantitative high thoroughput screen (qHTS) for compounds lowering ATXN2 expression. We screened the NIH Molecular Libraries Small Molecule Repository (MLSMR) and NCGC's mechanistically annotated (MIPE) and drug repurposing (NPC) collections of compounds for lowering expression of an ATXN2-luciferase reporter in HEK-293 cells. The assay is a multiplexed cell viability assay to ensure target reduction in the absence of cytotoxicity. Secondary qHTS assays included a CMV-luciferase reporter expressed in HEK-293 cells as well as a biochemical assay using recombinant luciferase to detect inhibitors of the reporter enzyme. Compounds that inhibit ATXN2 expression but is not cytotoxic were selected for confirmatory and secondary screens.
PROTOCOL TABLE (as described by Inglese J, Shamu CE and Guy RK. 2007)
SEQUENCE No. (e.g., 1, 2, 3, etc.); […] (e.g., Cells, Incubation, Reagent, etc.); VALUE; DESCRIPTION.
2; Compounds; 23 nL; Kalypsis pintool (Wako USA) equipped with a 1536-well pin head.
3; Enzyme; 1 uL; recombinant firefly luciferase (prepared in 50 mM Tris HCl pH7.5, 10 mM MgCl2, 0.05% BSA, 0.01% Tween20) at final concentration of 10 nM. Wells containing buffer only were used as control (set as 100% inhibition when normalizing data).
4; Incubation; 10 min; room temperature.
5; Detection; Luminescence; Viewlux plate reader (PerkinElmer).
NOTES (numbers refer to Sequence numbers above)
1. Luciferase substrate is added to 1536 well, Greiner white assay plate. Evaporation was prevented by covering assay plates with metal lids containing holes to allow gas diffusion.
2. Compounds were added in a dose response manner with the final concentrations of 57, 11.4, 2.28, 0.46, 0.091, 0.018, 0.0037 uM. Vehicle-only plates, with DMSO being pin-transferred to columns 5-48, were inserted uniformly at the beginning and the end of each library to monitor and record any shifts in assay performance.
3. Recombinant firefly luciferase (10 nM final concentration) is added to the assay plate.
5. End-point luminescence is then measured on the Viewlux (PerkinElmer) imager equipped with a clear emission filter using a 2 sec exposure.
Inglese J, Shamu CE and Guy RK, Reporting data from high throughput screening of small molecule libraries, Nature Chemical Biology, 2007, 3(8): 438-441. doi.org/10.1038/nchembio0807-438.
% is set by controls: 0 for no effect and ±100 for the full control effect; potency is the fitted concentration of half-maximal effect.

Structure (SMILES)	activity change, negative = inhibition	Potency
Cc1nc2ccccc2c(=O)n1/N=C/c1cc(Br)ccc1O	-6.67%	
Cc1cccc(NC(=O)c2cc(-c3ccccn3)nc3ccccc23)c1C	-2.28%	
CSCc1nnc(NC(=O)c2ccc(S(=O)(=O)N3CCCCC3C)cc2)o1 (stereo not given)	-18.2%	
C=CCc1cccc(/C=N/NC(=O)CCC(=O)Nc2ccc(F)cc2)c1O	2.3%	
Oc1ccc(N2CCN(c3ccnc4cc(Cl)ccc34)CC2)cc1	-6.51%	
CCCCOc1ccc(CSC(=N)N)cc1Cl	-4.4%	
CCOC(=O)c1c(C)nn(-c2ccc(NC(=O)c3cccs3)cc2)c1C	-9.56%	
COc1ccc2sc(-c3ccc(SC)cc3)c(-c3ccc(O)cc3)c2c1	2.23%	
CCN1C(=O)/C(=C/c2nc3ccccc3c(=O)n2-c2ccccc2)c2ccccc21	0.962%	
CCc1ccccc1OCC(=O)Nc1nc(-c2cccnc2)cs1	-8.34%	
O=C(N/N=C/c1sc(N2CCOCC2)nc1-c1ccccc1)c1ccccc1O	-18.3%	
OC[C@@H]1CN(Cc2ccc(-c3ccccc3)cc2)C[C@H](n2cnc3c(Nc4ccccc4)ncnc32)O1	1.15%	
CC1(C)C(C=C(Cl)Cl)C1C(=O)Nc1ccc([N+](=O)[O-])cc1 (stereo not given)	-1%	
O=C(Nc1nc2cc(Cl)ccc2s1)C1CCCN(S(=O)(=O)c2cccc3cccnc23)C1 (stereo not given)	-4.41%	
Cc1cc2oc3cc(NCCC4CCCN4C)ccc3c(=O)c2cc1C (stereo not given)		10 µM (active)
Cc1ccc(Cl)cc1N1CCN(C(=O)CCS(=O)(=O)c2ccc3c(c2)NC(=O)CO3)CC1	2.23%	
O=C(CNC(=O)c1ccccc1F)N/N=C/c1cc(Br)ccc1OC(=O)/C=C/c1ccco1	-17.1%	
COc1ccc(Nc2c3ccccc3nc3ccccc23)cc1	-2.82%	
COc1ccc(C(=O)c2sc(Nc3ccccc3)nc2N)cc1OC	-16.4%	
Cc1cc(N/N=C/c2ccccc2[N+](=O)[O-])nc(-n2nc(C)cc2C)n1	-3.89%	
O=[N+]([O-])c1c(Nc2ccccn2)cc(Cl)c2nonc12	-10.4%	
CCN1CCS/C1=C\C=C\C1=[N+](CC)CCS1	-3.22%	
COc1ccc(CNC(=O)Nc2nc(C(N)Cc3ccc(Cl)cc3)cs2)cc1 (stereo not given)	-1.52%	
CCOC(=O)CSc1cccc2cccnc12	-10.6%	
COc1ccc(-c2cnc3c(NC=O)cc(-c4ccccc4OC)cn23)cc1OC	-3.03%	

Structure (SMILES)	activity change, negative = inhibition	Potency
Cc1cc2sc3ccc(C#CC4(O)CCCCC4)cc3c(=O)c2cc1C		0.251 µM (active)
CC(C)C1C(=O)N(Cc2cn(CCC3OCCO3)nn2)CCS(=O)(=O)N1Cc1ccc(-c2ccc(Cl)cc2)cc1 (stereo not given)	-3.28%	
C(=NN1CCCCCC1)c1ccc2ccccc2n1		0.1 µM (active)
O=C(NCc1ccccc1)c1ccc(C(=O)N(C2CCCCC2)C2CCCCC2)cc1	0.27%	
CC[n+]1ccccc1/C=C1\Sc2ccc(C)cc2N1C	-0.952%	
Clc1ccc2nc(-c3ccccn3)c(Nc3ccc4c(c3)OCO4)n2c1	-0.752%	
COc1ccccc1-c1cc(NC=O)c2ncc(-c3ccc(F)cc3)n2c1	-1.97%	
Cc1sc(NC(=O)c2cc(-c3ccc(Cl)cc3)nc3ccccc23)c(C(N)=O)c1C		25.1 µM (active)
Cc1cc([N+](=O)[O-])nn1Cc1ccc(C(=O)N/N=C/c2ccc(O)cc2O)cc1	6.39%	
CCOC(=O)c1c(C)sc2c1N(C(=O)CN(CC)CC)c1cc(Cl)ccc1S2	0.238%	
CC(=O)Nc1cccc(-c2ccnc3c2CC(C)(C(=O)Nc2ccc(Cl)cc2)O3)c1 (stereo not given)	-2.94%	
CS(=O)(=O)Nc1cccc(NC(=O)c2cccc3c(-c4cccc(C(N)=O)c4)coc23)c1		14.1 µM (active)
CCOc1ccc(-n2c(-c3ccccc3)c[n+]3c2CCCCC3)cc1	-2.5%	
COc1ccc(-c2oc3c(OC)c(OC)c(OC)c(O)c3c(=O)c2OC)cc1OC	-3.94%	
COc1cc2nc(N(C)C)nc(N)c2cc1OC	-5.16%	
Cc1cc(C(=O)N/N=C/c2c(CO)cnc(C)c2O)c2ccccc2n1	-2.35%	
CC(Oc1ccc(F)cc1)C(=O)Nc1nc(-c2ccccn2)cs1 (stereo not given)	-4.9%	
COc1ccc(Cl)cc1C(Nc1cccnc1)c1ccc2cccnc2c1O (stereo not given)	-1.9%	
COc1ccc(C(NC(=O)c2cccnc2)c2cc(Cl)c3cccnc3c2O)cc1OC (stereo not given)	-10.1%	
COc1cccc(/C=N/NC(=O)Cn2nc(C)c([N+](=O)[O-])c2C)c1O	-5.2%	
O=C(Nc1nc(-c2ccccn2)cs1)c1ccc(F)c(S(=O)(=O)N2CCOCC2)c1	-19.5%	
CCOC(=O)N1CCC(c2cc(=O)n3[nH]c(C)c(-c4ccc(F)cc4)c3n2)CC1	-8.39%	
CN(C)CCCN(C(=O)c1ccco1)c1nc2ccc(Br)cc2s1	-9.87%	
COc1ccc(/C=C2\CN(Cc3ccccc3)C/C(=C\c3ccc(OC)c(O)c3)C2=O)cc1O	-1.84%	
O=C(N/N=C/c1cc([N+](=O)[O-])ccc1O)c1c[nH]c2ccccc12	-4.35%	

Structure (SMILES)	activity change, negative = inhibition	Potency
O=C(CN1CCCC1)N/N=C/c1c(O)ccc2ccccc12	-4.95%	
CC1(C)Cc2ccccc2C(NNC(=O)c2ccccn2)=N1	0.45%	
CC(=O)NC(=C(Cl)Cl)S(=O)(=O)c1ccccc1	1.35%	
CN1OC[C@@H]2CN[C@H](c3ccc(-c4cc5ccccc5o4)cc3)C[C@@H]21		0.316 µM (active)
S=C(NCc1cccnc1)Nc1ccc(Oc2ccc(Cl)cc2)cc1	-0.796%	
CC1=NN(c2nc3ccccc3[nH]2)C(=O)C1Cc1ccccc1 (stereo not given)		25.1 µM (active)
O=C(Nc1ccccc1C(=O)Nc1nnc(C(F)(F)F)s1)c1ccccc1Cl		22.4 µM (active)
CN(c1ccccc1)S(=O)(=O)c1cccc(NC(=O)c2cc(=O)c3ccccc3o2)c1	-0.345%	
Cn1ncc2c(N3CCN(c4ccc(Cl)c(Cl)c4)CC3)ncnc21	-0.373%	
Cc1sc2ncnc(NCC(O)c3ccc([N+](=O)[O-])cc3)c2c1C (stereo not given)	-0.514%	
COCCCNCCCOc1ccc(Cl)cc1C(C)(C)C	1.71%	
S=C(Nc1cc(Cl)ccc1Oc1ccccc1)N1CCN(c2ccccn2)CC1	-1.6%	
Cc1nc2c(OCc3cccc(Cl)c3)cccn2c1N(C)Cc1cccs1	-9.31%	
COC(=O)Cc1ccc(NC(=S)N2CCN(c3cc(Cl)ccc3C)CC2)cc1	-10.2%	
O=C(NNCc1ccccc1)c1ccccc1		10 µM (active)
CC(=O)Nc1ccc(CNc2nc(NC(C)C)nc3cc(-c4ccccc4)sc23)cc1		14.1 µM (active)
Cc1cc2oc3ccc(NCCC4CCCN4C)cc3c(=O)c2cc1C (stereo not given)		6.31 µM (active)
O=C(N/N=C(\c1ccccc1)c1ccccn1)c1ccccc1Cl	-10.3%	
COc1ccc2oc(/C=C/N(C)C)c(C(=O)c3ccc(Cl)cc3)c2c1	-4.4%	
Cc1ccc(/C=C2/CNC/C(=C/c3ccc(C)cc3)C2=O)cc1	-13%	
Fc1ccc(Nc2nnc(C(F)(F)F)s2)cc1Cl	-13.2%	
NC(=O)c1cccc(-c2ccnc3c2CC(C(=O)Nc2cccc(Oc4ccccc4)c2)O3)c1 (stereo not given)	-7.75%	
COc1cccc(NC(=S)/C(=C(\[O-])c2cc(C)n(-c3ccccc3F)c2C)[n+]2ccc(N(C)C)cc2)c1		15.8 µM (active)
Cc1ccccc1N=Nc1ccc(O)c2ncccc12	-2.38%	
O=C(Nc1ccc(N2CCN(C(=O)c3cccs3)CC2)c(Cl)c1)c1cccnc1	-0.903%	

Structure (SMILES)	activity change, negative = inhibition	Potency
Cc1ccccc1C(=O)N/N=C/c1ccc([N+](=O)[O-])s1		3.55 µM (active)
O=C(CCCN1C(=O)/C(=C/c2ccccc2Cl)SC1=S)NNC(=O)c1ccc(Cl)cc1Cl	4.34%	
COc1ccc(-c2csc(NC(=O)C3CCN(c4ncnc5sc(C)c(C)c45)CC3)n2)cc1OC	-2.92%	
CCCC[C@@H](CNC)NC[C@H](NCCCCC1CCCCC1)C(C)C	1.22%	
COc1ccccc1N(CC(=O)N/N=C/c1c(O)ccc2ccccc12)S(C)(=O)=O	-10.5%	
COc1ccc(NC(=O)c2cc(-c3cc(Cl)ccc3OC)n[nH]2)cc1OC	-15.7%	
COc1cccc(/C=N/NC(=O)c2c(C)nc3ccc(Cl)cn23)c1O	-11.2%	
O=C(NC1=CC(=O)c2ccccc2C1=O)c1ccccc1		12.6 µM (active)
CN(C)CCCN(C(=O)c1ccc(S(=O)(=O)N(C)Cc2ccccc2)cc1)c1nc2cc3c(cc2s1)OCO3	0.991%	
CCCCOC(=O)/C=C\C(=O)NC(N)=O	1.17%	
Cc1nnc(SCC(N)=O)n1CC1CCCO1 (stereo not given)	0.593%	
O=C(NC(Nc1ncc(S(=O)(=O)c2ccc([N+](=O)[O-])cc2)s1)(C(F)(F)F)C(F)(F)F)c1ccc(Cl)cc1	-10.1%	
O=C(/C=C/c1ccco1)Oc1cc(Br)cc(/C=N/NC(=O)c2ccccc2O)c1		12.6 µM (active)
CN1CCC(N(C)S(=O)(=O)c2ccc(NC(=O)COc3ccc(Br)cc3Cl)cc2)CC1	-14.6%	
O=C(Nc1cccc(Br)c1)c1cccc(OC(=S)N2CCOCC2)c1	-13.5%	
COc1ccc(CC2C(=O)NC(C)C(=O)N(C)C3Cc4ccc(cc4)Oc4cc(ccc4O)CC(C(=O)NC(C)C(=O)NC(C)C(=O)N2C)N(C)C3=O)cc1 (stereo not given)	-0.0052%	
O=C1c2cccc3cc([N+](=O)[O-])cc(c23)C(=O)N1CCN1CCCC1	1.39%	
CC[n+]1c(/C=C/N(C)c2ccccc2)oc2ccc(F)cc21	2.57%	
O=C(CSc1n[nH]c(-c2ccccn2)n1)Nc1ccccc1	-13.1%	
O=[N+]([O-])c1ccc(NC(c2ccccc2)c2ccc3cccnc3c2O)cc1 (stereo not given)	0.892%	
CC1(C(=O)Nc2cnc3ccccc3c2)CCN1C(=O)c1ccccc1CCc1ccccc1 (stereo not given)	-1.11%	
CCc1nc2ccc(C(=O)Nc3cccc(NS(C)(=O)=O)c3)cn2c1N(C)CCCc1ccccc1	-2.96%	
CN1CCN(c2ccc(-c3cc(NC=O)c4ncc(-c5ccc(F)c(Cl)c5)n4c3)cc2)CC1		15.8 µM (active)
C[C@@H](CN1C2=NC[C@H](Cc3ccccc3)N2C[C@H]1Cc1ccc(O)cc1)NC(=O)CCC1CCCCC1	1.67%	
NC(Cc1ccccc1)c1csc(Nc2ccc(C(F)(F)F)cn2)n1 (stereo not given)	1.9%	

Source: PubChem BioAssay AID1745846 (National Center for Advancing Translational Sciences (NCATS), 2022)
